Test results reported in PubChem BioAssay (NCATS).
Where “and” joins values, the source holds several entries; their conditions need not be identical. Equal values may be shown once. Records with an inconclusive call do not appear. Calls of active or inactive are those of the source. Unless noted, the call rests on the fitted dose curve.

How the values were obtained:
[1] = target: Glucocorticoid receptor (Homo sapiens) (UniProt P04150); experiment: GR-GFP Redistribution (AID 450;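 active means compounds whose dose series gives a full or clear partial fitted curve of increased nuclear translocation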; further: potency means the concentration at half of the fitted maximal effect); conditions: U2OS GR-GFP nuclear translocation, laser cytometry, 2 h
[2] = Confirmation and Secondary Assay for Modulators of Hemoglobin Beta Chain Splicing at IVS2 654 locus (AID 910; active means well fitted curve in the direction sought with a large enough effect; an effect the other way counts as inactive or inconclusive;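 further: HeLa cells stably carrying EGFP split by mutant beta-globin IVS2-654 intron; per-well total GFP intensity by laser scanning cytometry after 2-day treatment; % of control where 0% means no effect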); conditions: HeLa EGFP-654 splicing reporter, GFP fluorescence, 48 h; series mostly up to 46.1 µM
How it was run: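 Readout: per-well total peak green fluorescence (488 nm ex, 500–520 nm em) from objects 5–250 µm, reflecting correct splicing of an EGFP-654 reporter. Compounds were applied for 2 days at 37 °C to overnight-plated HeLa EGFP-654 cells; controls were DMSO and 500 nM IVS2-654 PNA.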

[3] = Confirmation and Secondary Assay for Modulators of Hemoglobin Beta Chain Splicing at IVS2 705 locus (AID 930; active means well fitted curve in the direction sought with a large enough effect; an effect the other way counts as inactive or inconclusive;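 further: HeLa cells stably expressing the EGFP-705 splicing reporter; GFP fluorescence per well restored by corrected splicing of the IVS2-705 intron in EGFP; % of control where 0% means no effect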); conditions: HeLa EGFP-705 splicing reporter, GFP fluorescence, 48 h; series mostly up to 46.1 µM
How it was run: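 Fluorescence gain (488 nm laser, 500-520 nm PMT) reflects restored correct splicing of a mutant IVS2-705 intron inside EGFP in stably transfected HeLa cells after 2-day compound treatment.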

[4] = qHTS Assay for Lipid Storage Modulators (AID 1519); conditions: Drosophila S3 cells, BODIPY lipid droplet/cell ratio, laser cytometry, cells loaded with oleic acid; on activity change, negative = inhibition: on the % scale 0 is the no-effect control and ±100 the full control effect
How it was run: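 Cells seeded at 5,000 per well were treated with compounds over a concentration series and loaded with oleic acid (400 uM, as added). Lipid droplet fluorescence (488 nm excitation, 500-530 nm channel) was read by laser-scanning cytometry and normalized to 20 uM Triacsin C.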

[5] = qHTS for Inhibitors of the Functional Ribonucleoprotein Complex (vRNP) of Lassa (LASV) Arenavirus: LASV Primary Screen - GLuc reporter signal (AID 1347082; calls by dose curve; tested in HEK293 reporter line; further: nearly all actives have a fitted effect of over 60% in size; further: potency means the concentration at half of the fitted maximal effect; on activity change, negative = inhibition: on the % scale 0 is the no-effect control and ±100 the full control effect); conditions: LASV minigenome vRNP, Gaussia luciferase reporter; series mostly up to 57.5 µM
[6] = qHTS for Inhibitors of the Functional Ribonucleoprotein Complex (vRNP) of Lassa (LASV) Arenavirus: Viability assay - alamar blue signal for LASV Primary Screen (AID 1347083; calls by dose curve; tested in HEK293 reporter line; further: nearly all actives have a fitted effect of over 80% in size; further: potency means the concentration at half of the fitted maximal effect); conditions: cell viability, alamar blue fluorescence (LASV minigenome counter-screen); series mostly up to 57.5 µM
[7] = qHTS for Inhibitors of the Functional Ribonucleoprotein Complex (vRNP) of Lymphocytic Choriomeningitis Arenaviruses (LCMV): Viability assay - alamar blue signal for LCMV Primary Screen (AID 1347085; calls by dose curve; tested in HEK293 reporter line; further: nearly all actives have a fitted effect of over 80% in size; further: potency means the concentration at half of the fitted maximal effect); conditions: alamar blue viability counter-screen, LCMV vRNP screen cells; series mostly up to 57.5 µM
[8] = target: Nucleoprotein (Lymphocytic choriomeningitis virus (strain Armstrong)) (UniProt P09992); experiment: qHTS for Inhibitors of the Functional Ribonucleoprotein Complex (vRNP) of Lymphocytic Choriomeningitis Arenaviruses (LCMV): LCMV Primary Screen - GLuc reporter signal (AID 1347086); conditions: LCMV minigenome vRNP cell assay, Gaussia luciferase reporter; series mostly up to 57.5 µM; further: nearly all actives have a fitted effect of over 70% in size; further: potency means the concentration at half of the fitted maximal effect; on activity change, negative = inhibition: on the % scale 0 is the no-effect control and ±100 the full control effect
[9] = Cytotoxicity counterscreen for inhibitors of SARS-CoV-2 cell entry (AID 1645845); conditions: cell viability (SARS-CoV-2 entry assay cells); series mostly up to 57.1 µM; further: nearly all actives have a fitted effect of over 50% in size
How it was run: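 ATP-content luminescence (ATPLite 1step, 15 min RT) read after 48 h compound exposure of Expi293F cells stably expressing human ACE2; normalized to cells-only wells and media-only wells.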

[10] = target: Rap guanine nucleotide exchange factor 3 (Homo sapiens) (UniProt O95398); experiment: Confirmatory qHTS for agonist of cAMP-regulated guanine nucleotide exchange factor 3 (EPAC1) (AID 1645881; active means well fitted curve in the direction sought with a large enough effect; an effect the other way counts as inactive or inconclusive;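 further: EPAC1 catalysed release of BODIPY-GDP from Rap1B seen as fluorescence loss; nearly all actives have a fitted effect of over 75% in size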); conditions: EPAC1 Rap1B BODIPY-GDP exchange fluorescence, 100% = cAMP control response; series mostly up to 154 µM
[11] = target: Rap guanine nucleotide exchange factor 4 (Homo sapiens) (UniProt Q8WZA2); experiment: Confirmatory qHTS for agonist of cAMP-regulated guanine nucleotide exchange factor 4 (EPAC2) (AID 1645884; active means well fitted curve in the direction sought with a large enough effect; an effect the other way counts as inactive or inconclusive;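 further: nucleotide exchange releases bodipy-GDP from Rap1 and this lowers its fluorescence; on the % scale 0 is the no-effect control and ±100 the full control effect; nearly all actives have a fitted effect of over 65% in size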); conditions: EPAC2 GEF activity, Rap1B-BODIPY-GDP fluorescence, percent relative to cAMP agonist control; series mostly up to 154 µM
[12] = target: Rap guanine nucleotide exchange factor 4 (Homo sapiens) (UniProt Q8WZA2); experiment: Confirmatory qHTS for antagonist of cAMP-regulated guanine nucleotide exchange factor 4 (EPAC2) (AID 1645885; active means well fitted curve in the direction sought with a large enough effect; an effect the other way counts as inactive or inconclusive; further: potency means the concentration at half of the fitted maximal effect; nearly all actives have a fitted effect of over 25% in size); conditions: EPAC2 Rap1B-BODIPY-GDP exchange fluorescence, biochemical; series mostly up to 114 µM
[13] = target: Rap guanine nucleotide exchange factor 3 (Homo sapiens) (UniProt O95398); experiment: Counterscreen qHTS for antagonist of cAMP-regulated guanine nucleotide exchange factor 3 (EPAC1) (AID 1645888; active means well fitted curve in the direction sought with a large enough effect; an effect the other way counts as inactive or inconclusive;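 further: fluorescence loss as bound BODIPY-GDP is released from Rap1B; % of control where 0% means no effect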); conditions: Rap1B-BODIPY-GDP nucleotide exchange, fluorescence; series mostly up to 154 µM
How it was run: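 Rap1B-BODIPY-GDP 250 nM + GDP 50 uM; cpds 7-pt, final 9.74 nM–152 uM (activator mode) or from 7.32 nM upwards (inhibitor mode); RT; FI 480/540 nm at 5 and 30 min, then ± cAMP, reread.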

[14] = Primary qHTS for small molecule stabilizers of the endoplasmic reticulum resident proteome: Secreted ER Calcium Modulated Protein (SERCaMP) assay (AID 1508630; active means well fitted curve in the direction sought with a large enough effect; an effect the other way counts as inactive or inconclusive; further: on the % scale 0 is the no-effect control and ±100 the full control effect); conditions: SH-SY5Y GLuc-SERCaMP (Gaussia luciferase released on ER calcium loss) secretion, thapsigargin, luminescence; series mostly up to 38.4 µM
How it was run: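 The SH-SY5Y reporter protocol was run at 3 concentrations up to 38.3 uM (primary) or 11 concentrations (follow-up): 16 h compound, 100 nM thapsigargin for 4 h, then extracellular luciferase luminescence.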

[15] = Primary qHTS to identify inhibitors of SARS-CoV-2 cell entry (AID 1645846); conditions: SARS-CoV-2 pseudovirus cell entry assay, luminescence; activity change, negative = inhibition: at 57.1 µM (top of the series) unless noted; series mostly up to 57.1 µM; further: nearly all actives have a fitted effect of over 45% in size
How it was run: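 Entry measured by luciferase signal 48 h after adding SARS-CoV-2-S pseudotyped MLV particles to HEK293-ACE2 cells preincubated 1 h with compounds. Normalisation: bald particles and spike particles.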

Sequence of Rap guanine nucleotide exchange factor 3 (Homo sapiens) (O95398 whole entry, looked up): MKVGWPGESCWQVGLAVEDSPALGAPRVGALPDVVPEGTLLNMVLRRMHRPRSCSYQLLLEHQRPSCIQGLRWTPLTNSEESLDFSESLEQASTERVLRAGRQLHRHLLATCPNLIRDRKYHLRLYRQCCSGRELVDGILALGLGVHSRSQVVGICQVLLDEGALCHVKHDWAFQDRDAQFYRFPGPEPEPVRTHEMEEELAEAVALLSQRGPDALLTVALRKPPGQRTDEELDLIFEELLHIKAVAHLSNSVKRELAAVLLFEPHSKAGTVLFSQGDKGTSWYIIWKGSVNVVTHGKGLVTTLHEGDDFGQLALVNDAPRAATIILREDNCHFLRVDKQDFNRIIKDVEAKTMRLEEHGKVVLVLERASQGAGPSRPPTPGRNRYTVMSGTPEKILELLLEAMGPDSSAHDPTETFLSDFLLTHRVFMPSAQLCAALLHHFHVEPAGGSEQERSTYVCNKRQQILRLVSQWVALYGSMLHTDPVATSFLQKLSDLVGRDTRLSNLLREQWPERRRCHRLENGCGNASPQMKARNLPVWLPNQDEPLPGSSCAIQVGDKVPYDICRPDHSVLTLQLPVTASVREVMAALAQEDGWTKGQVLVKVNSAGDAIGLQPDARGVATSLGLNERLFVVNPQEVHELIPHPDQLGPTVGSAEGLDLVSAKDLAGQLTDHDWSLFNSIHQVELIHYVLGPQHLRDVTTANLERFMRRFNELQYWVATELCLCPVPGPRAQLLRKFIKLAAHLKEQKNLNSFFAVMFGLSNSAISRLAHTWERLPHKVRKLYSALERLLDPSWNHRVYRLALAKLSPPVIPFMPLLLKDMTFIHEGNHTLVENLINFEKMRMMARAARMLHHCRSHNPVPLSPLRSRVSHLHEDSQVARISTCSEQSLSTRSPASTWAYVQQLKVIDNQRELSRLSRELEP
Sequence of Nucleoprotein (Lymphocytic choriomeningitis virus (strain Armstrong)) (P09992 whole entry, looked up): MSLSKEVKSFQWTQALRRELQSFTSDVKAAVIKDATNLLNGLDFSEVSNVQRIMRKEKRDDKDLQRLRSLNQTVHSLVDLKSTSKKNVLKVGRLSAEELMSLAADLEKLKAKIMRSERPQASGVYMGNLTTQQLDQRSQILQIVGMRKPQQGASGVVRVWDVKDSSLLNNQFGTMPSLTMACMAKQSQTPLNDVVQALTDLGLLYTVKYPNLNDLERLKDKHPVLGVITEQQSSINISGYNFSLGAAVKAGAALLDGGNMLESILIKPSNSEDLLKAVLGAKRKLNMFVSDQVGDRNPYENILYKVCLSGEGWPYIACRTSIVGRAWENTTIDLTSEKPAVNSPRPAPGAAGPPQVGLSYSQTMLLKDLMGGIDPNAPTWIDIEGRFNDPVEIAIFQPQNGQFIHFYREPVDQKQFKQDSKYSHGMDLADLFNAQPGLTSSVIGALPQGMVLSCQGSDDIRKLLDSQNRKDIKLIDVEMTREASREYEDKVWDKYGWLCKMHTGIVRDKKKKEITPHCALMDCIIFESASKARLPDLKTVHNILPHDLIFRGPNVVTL
Sequence of Rap guanine nucleotide exchange factor 4 (Homo sapiens) (Q8WZA2 whole entry, looked up): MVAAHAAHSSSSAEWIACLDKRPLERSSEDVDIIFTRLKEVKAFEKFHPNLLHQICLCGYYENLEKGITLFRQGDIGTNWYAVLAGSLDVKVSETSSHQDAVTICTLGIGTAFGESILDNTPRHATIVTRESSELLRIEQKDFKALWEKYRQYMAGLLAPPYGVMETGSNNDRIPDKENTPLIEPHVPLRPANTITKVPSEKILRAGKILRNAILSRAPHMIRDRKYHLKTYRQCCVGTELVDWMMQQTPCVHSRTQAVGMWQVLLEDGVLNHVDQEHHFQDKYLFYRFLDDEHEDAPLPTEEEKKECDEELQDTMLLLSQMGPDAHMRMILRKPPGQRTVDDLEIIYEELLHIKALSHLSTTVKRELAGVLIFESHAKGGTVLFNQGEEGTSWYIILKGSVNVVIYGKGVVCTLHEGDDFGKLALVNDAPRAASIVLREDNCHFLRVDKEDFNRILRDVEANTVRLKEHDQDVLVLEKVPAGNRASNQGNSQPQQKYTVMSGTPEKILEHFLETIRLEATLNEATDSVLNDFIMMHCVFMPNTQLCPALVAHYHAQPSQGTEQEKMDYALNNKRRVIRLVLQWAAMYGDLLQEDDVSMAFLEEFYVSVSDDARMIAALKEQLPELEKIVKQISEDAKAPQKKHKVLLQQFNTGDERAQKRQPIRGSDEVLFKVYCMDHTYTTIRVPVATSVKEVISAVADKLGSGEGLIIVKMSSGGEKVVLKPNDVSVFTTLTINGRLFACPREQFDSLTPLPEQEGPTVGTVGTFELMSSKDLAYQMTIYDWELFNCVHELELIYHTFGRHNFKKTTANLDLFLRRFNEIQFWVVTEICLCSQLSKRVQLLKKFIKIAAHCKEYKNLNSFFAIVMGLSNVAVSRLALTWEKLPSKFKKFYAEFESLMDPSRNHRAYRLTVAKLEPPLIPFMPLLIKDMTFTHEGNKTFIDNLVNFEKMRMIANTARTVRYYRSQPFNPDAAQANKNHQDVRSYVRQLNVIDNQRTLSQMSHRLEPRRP
Sequence of Glucocorticoid receptor (Homo sapiens) (P04150 whole entry, looked up): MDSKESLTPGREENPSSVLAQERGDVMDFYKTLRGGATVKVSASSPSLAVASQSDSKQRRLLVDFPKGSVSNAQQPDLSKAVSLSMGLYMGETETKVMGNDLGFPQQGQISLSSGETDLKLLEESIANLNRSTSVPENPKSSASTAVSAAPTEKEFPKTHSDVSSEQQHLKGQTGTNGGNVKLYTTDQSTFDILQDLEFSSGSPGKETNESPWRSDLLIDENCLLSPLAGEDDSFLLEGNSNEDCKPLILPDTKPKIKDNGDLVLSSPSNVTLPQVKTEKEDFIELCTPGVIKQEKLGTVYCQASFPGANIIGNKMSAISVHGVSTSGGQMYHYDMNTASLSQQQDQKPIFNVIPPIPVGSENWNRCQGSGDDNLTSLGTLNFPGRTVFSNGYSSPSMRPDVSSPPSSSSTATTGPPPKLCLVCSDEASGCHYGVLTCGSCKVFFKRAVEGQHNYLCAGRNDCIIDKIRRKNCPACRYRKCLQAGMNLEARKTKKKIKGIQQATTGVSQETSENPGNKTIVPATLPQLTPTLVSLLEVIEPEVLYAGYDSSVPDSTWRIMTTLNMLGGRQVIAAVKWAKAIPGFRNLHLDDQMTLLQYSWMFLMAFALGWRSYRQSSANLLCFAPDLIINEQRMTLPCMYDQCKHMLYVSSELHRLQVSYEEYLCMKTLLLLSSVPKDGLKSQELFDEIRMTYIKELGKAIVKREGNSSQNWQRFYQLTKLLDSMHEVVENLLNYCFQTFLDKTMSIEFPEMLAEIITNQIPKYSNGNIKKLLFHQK

Clc1ccc(COC(Cn2ccnc2)c2ccc(Cl)cc2Cl)c(Cl)c1 (stereo not given)
-3.69%: max response ([4]; measured here: lipid channel max response)
active: Potency [12] 49.4 µM and 21.3 µM
inactive: Potency [1] > 20.6 µM | Potency [2] | outcome [3] | activity change, negative = inhibition ([4]; at 57.5 µM (top of the series)) 3.93% | Potency [5] | Potency [6] | Potency [7] | Potency [8] | Potency [9] | outcome [10] | outcome [11] | outcome [13]
-9.24%: max response ([4]; measured here: cell count channel max response)

CCN1C[C@]2(C)CC[C@H](OC)[C@@]34[C@H]1C1(OCO[C@@]15C[C@H](OC)C1C[C@]3(O)C5[C@H]1OC)[C@@H](O)[C@H]24
inactive: Potency [5] | Potency [6] | Potency [7] | Potency [8] | Potency [14]

O=C(NCCCCN1CCOCC1)c1cc2ccccc2o1
inactive: Potency [5] | Potency [6] | Potency [7] | Potency [8] | Potency [9] | Potency [15]

CCn1cc(-c2ccnc3[nH]c(-c4cccc(CN(C)C)c4)cc23)c(-c2ccc(NC(=O)N(C)C)cc2)n1
inactive: Potency [9]
active: Potency [5] 13.7 µM | Potency [6] 4.85 µM | Potency [7] 2.43 µM | Potency [8] 3.43 µM

CCCC1OC2C[C@@H]3[C@H]4CCC5=CC(=O)C=C[C@]5(C)[C@H]4C(O)C[C@]3(C)[C@]2(C(=O)CO)O1 (stereo not given in full)
inactive: Potency [5] | Potency [6] | Potency [7] | Potency [8] | Potency [9]

O=C(NCc1ccncc1)C12C[C@H]3C[C@@H](C1)CC(c1ccc(Cl)cc1)(C3)C2
inactive: Potency [5] | Potency [6] | Potency [7] | Potency [8] | Potency [9]

C[C@]12CCC3c4ccc(O)cc4CCC3C1CCC2=O (stereo not given in full)
inactive: Potency [5] | Potency [6] | Potency [7] | Potency [8] | Potency [9] | Potency [15]

COc1ccc2c(Oc3ccc(NC(=O)c4c(C)n(CC(C)(C)O)n(-c5ccccc5)c4=O)cc3F)ccnc2c1
inactive: Potency [5] | Potency [6] | Potency [7] | Potency [8] | Potency [9]
-8.07%: activity change, negative = inhibition [15]

COc1cccc2c(NCc3ccccc3)nc(-n3c(N)nc4ccccc43)nc12
inactive: Potency [5] | Potency [6] | Potency [7] | Potency [8] | Potency [9]

CN1CC(=O)NC1=NC(=O)Nc1cccc(Cl)c1
inactive: Potency [5] | Potency [6] | Potency [7] | Potency [8] | Potency [9]
-1.73%: activity change, negative = inhibition [15]

CC(C)(F)C[C@H](N[C@@H](c1ccc(-c2ccc(S(C)(=O)=O)cc2)cc1)C(F)(F)F)C(=O)NC1(C#N)CC1
inactive: Potency [5] | Potency [6] | Potency [7] | Potency [8] | Potency [9]

Nc1cccc(-c2cc3c(Oc4cccc(O)c4)ncnc3[nH]2)c1
inactive: Potency [5] | Potency [8] | Potency [9]
-8.51%: activity change, negative = inhibition [15]
active: Potency [6] 34.3 µM | Potency [7] 30.6 µM

O=S(=O)(O)CCSSCCS(=O)(=O)O
inactive: Potency [5] | Potency [6] | Potency [7] | Potency [8] | Potency [9] | Potency [15]

NC(=O)[C@@H](CCC(F)(F)F)N(Cc1ccc(-c2ncon2)cc1F)S(=O)(=O)c1ccc(Cl)cc1
-47.2%: activity change, negative = inhibition [15]
inactive: Potency [5] | Potency [6] | Potency [7] | Potency [8] | Potency [9]

C[C@H]1COC2=C1C(=O)C(=O)c1c2ccc2c1CCCC2(C)C
inactive: Potency [5] | Potency [6] | Potency [7] | Potency [8] | Potency [9]

COc1ccc(C(=O)CC2(O)C(=O)Nc3c(Cl)ccc(Cl)c32)cc1 (stereo not given)
active: Potency [5] 24.3 µM | Potency [6] 1.53 µM | Potency [7] 0.432 µM | Potency [8] 2.73 µM
inactive: Potency [9]

C[C@H](NC(=O)C(=O)Nc1ccccc1C(C)(C)C)C(=O)N[C@@H](CC(=O)O)C(=O)COc1c(F)c(F)cc(F)c1F
-42.2%: activity change, negative = inhibition [15]
inactive: Potency [5] | Potency [6] | Potency [7] | Potency [8] | Potency [9]

O=c1oc2cc(O)ccc2s1
inactive: Potency [5] | Potency [6] | Potency [7] | Potency [8] | Potency [9]
-12.6%: activity change, negative = inhibition [15]

CC(C)Nc1cc(C(F)(F)F)cc2nc(NC(=O)c3cccnc3)nn12
inactive: Potency [5] | Potency [6] | Potency [7] | Potency [8] | Potency [9]
-4.48%: activity change, negative = inhibition [15]

O=C(O)Cc1cccc(OCCCN(Cc2cccc(C(F)(F)F)c2Cl)CC(c2ccccc2)c2ccccc2)c1
inactive: Potency [5] | Potency [6] | Potency [7] | Potency [8] | Potency [9]

CCOc1ccccc1N=Nc1c(C)[nH]n(-c2nc(-c3ccccc3)cs2)c1=O
inactive: Potency [5] | Potency [6] | Potency [7] | Potency [8] | Potency [9]

C[C@]12CC[C@@H]3c4ccc(O)cc4C[C@@H](CCCCCCCCCS(=O)CCCC(F)(F)C(F)(F)F)[C@H]3[C@H]1CC[C@H]2O (stereo not given in full)
inactive: Potency [5] | Potency [6] | Potency [7] | Potency [8] | Potency [9]

CN(C[C@@H]1COCCO1)S(=O)(=O)Nc1ccc2ccc3ncc(-c4cnn(C)c4)cc3c(=O)c2c1
inactive: Potency [5] | Potency [6] | Potency [7] | Potency [8] | Potency [9]

CC(=O)SCC(Cc1ccccc1)C(=O)NCC(=O)OCc1ccccc1 (stereo not given)
inactive: Potency [9]
active: Potency [5] 1.09 µM | Potency [6] 0.432 µM | Potency [7] 0.172 µM | Potency [8] 0.273 µM

C[C@H](NC(=O)[C@@H](O)c1cc(F)cc(F)c1)C(=O)N[C@@H]1C(=O)N(C)c2ccccc2-c2ccccc21
inactive: Potency [5] | Potency [6] | Potency [7] | Potency [8] | Potency [9]

COc1cc2nccc(Oc3ccc(NC(=O)Nc4ccc(F)cc4F)c(F)c3)c2cc1OC
inactive: Potency [5] | Potency [6] | Potency [7] | Potency [8] | Potency [9]

CCOC(=O)C=C[C@H](C[C@@H]1CCNC1=O)NC(=O)[C@@H](CC(=O)[C@@H](NC(=O)c1cc(C)on1)C(C)C)Cc1ccc(F)cc1
inactive: Potency [5] | Potency [6] | Potency [7] | Potency [8] | Potency [9]

Cc1cnc(CNC(=O)c2c(=O)c3ccc(N4CCCN(C)CC4)nc3n3c2sc2ccccc23)cn1
inactive: Potency [5] | Potency [8] | activity change, negative = cytotoxicity [9] -25.6% [at 11.3 µM]
active: Potency [6] 15 µM | Potency [7] 8.41 µM

CC(C)(C)OC(=O)N[C@H]1CCCCCC=C[C@@H]2C[C@@]2(C(=O)NS(=O)(=O)C2CC2)NC(=O)[C@@H]2C[C@@H](OC(=O)N3Cc4cccc(F)c4C3)CN2C1=O
inactive: Potency [5] | Potency [6] | Potency [7] | Potency [8] | Potency [9]
